This note sets out measurements from PubChem BioAssay (EPA / NIEHS).

Experiment [1] in a line: ATG_E_Box_CIS: Attagene CIS-FACTORIAL HepG2 Assay for human Enhancer Box (E-box) (AID 2282936). To be noted: HepG2 E-box cis-reporter transcription, actives raise or lower the signal. The method in brief: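 In this cell-based setup, HepG2 cells bearing transfected promoter-driven reporter units were exposed to chemicals for 24 h; reporter transcripts were amplified, 6-FAM-labelled, cut with HpaI and sized by capillary electrophoresis.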

Experiment [2] can be described thus: ATG_M_61_CIS: Attagene CIS-FACTORIAL HepG2 Assay for M61 Transcription Factor (Internal Marker) (AID 2282937). To be noted: HepG2 Attagene CIS-FACTORIAL M61 internal marker reporter; actives raise or lower the signal. Summed up: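 Fluorescence from labelled cDNA fragments, separated by capillary electrophoresis, quantifies reporter induction. HepG2 cells bearing transiently transfected cis-promoter MRTUs were incubated with test chemical for 24 h; DMSO defined baseline for gain/loss fitting.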

Experiment [3] can be described thus: ATG_EGR_CIS: Attagene CIS-FACTORIAL HepG2 Assay for human Early Growth Response 1 (EGR1) (AID 2282938). To be noted: HepG2 Attagene CIS-FACTORIAL EGR reporter mRNA; actives raise or lower the signal. Summed up: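 Cell-based multiplex transcription assay: HepG2 carrying transfected cis-element reporter units, 24 h chemical treatment. Fluorescence from capillary electrophoresis of RT-PCR products gives mRNA levels; fitting is bidirectional relative to DMSO.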

Experiment [4] can be described thus: ATG_M_19_CIS: Attagene CIS-FACTORIAL HepG2 Assay for M19 Transcription Factor (Internal Marker) (AID 2282939). To be noted: HepG2 Attagene CIS-FACTORIAL M19 internal marker reporter; actives raise or lower the signal. The method in brief:
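HepG2, MRTU transient transfection, 24 h dosing. Total RNA → RT-PCR → 6-FAM primer extension → HpaI digest → CE fluorescence. Bidirectional curve fit, DMSO negative control.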

Experiment [5] in a line: ATG_Ets_CIS: Attagene CIS-FACTORIAL HepG2 Assay for human Erythroblast Transformation Specific (ETS) (AID 2282941). To be noted: HepG2 ETS cis-reporter transcription, actives raise or lower the signal. Summed up:
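Multiplexed reporter transcript profiling: HepG2, 24 h treatment, total RNA to cDNA, PCR, 6-FAM labelling, HpaI cut, capillary electrophoresis. Gain- or loss-of-signal fitted against DMSO.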

Experiment [6] deals with Hepatocyte nuclear factor 3-beta (Homo sapiens) (UniProt Q9Y261). Description: ATG_FoxA2_CIS: Attagene CIS-FACTORIAL HepG2 Assay for human Forkhead box A2 (FOXA2) (AID 2282942). To be noted: HepG2 cis-reporter transcription factor activity, 24 h; actives raise or lower the signal. Summed up: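 In transiently transfected human HepG2 cells, promoter-driven reporter mRNA levels after 24 h chemical exposure are determined via RT-PCR with capillary electrophoresis. DMSO serves as baseline for bidirectional fitting.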
Sequence of Hepatocyte nuclear factor 3-beta (Homo sapiens) (Q9Y261 whole entry, looked up): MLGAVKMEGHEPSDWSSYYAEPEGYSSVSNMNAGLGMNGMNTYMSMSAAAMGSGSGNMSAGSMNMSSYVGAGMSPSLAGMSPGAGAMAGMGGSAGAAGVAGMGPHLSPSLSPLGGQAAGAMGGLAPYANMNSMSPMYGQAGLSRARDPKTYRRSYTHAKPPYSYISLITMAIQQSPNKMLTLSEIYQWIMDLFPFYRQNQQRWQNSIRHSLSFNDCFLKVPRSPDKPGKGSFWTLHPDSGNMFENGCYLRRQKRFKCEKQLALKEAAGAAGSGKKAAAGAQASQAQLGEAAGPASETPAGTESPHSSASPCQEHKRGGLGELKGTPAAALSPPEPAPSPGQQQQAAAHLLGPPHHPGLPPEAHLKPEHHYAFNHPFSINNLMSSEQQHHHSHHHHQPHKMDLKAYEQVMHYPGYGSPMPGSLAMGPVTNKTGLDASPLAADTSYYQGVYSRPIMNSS

Experiment [7] in a line: ATG_FoxO_CIS: Attagene CIS-FACTORIAL HepG2 Assay for human Forkhead box O (FoxO) (AID 2282943). To be noted: HepG2 Attagene cis-reporter, FoxO element, mRNA; actives raise or lower the signal. Summed up: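 Read-out: fluorescence of 6-FAM-labelled reporter cDNA fragments resolved by capillary electrophoresis. Transiently transfected HepG2 cells were dosed for 24 h; activity fitted in both directions relative to DMSO controls.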

The nature of experiment [8]: ATG_GATA_CIS: Attagene CIS-FACTORIAL HepG2 Assay for human GATA Binding Protein (AID 2282944). To be noted: HepG2 GATA cis-element reporter, Attagene multiplex mRNA; actives raise or lower the signal. The method in brief:
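Cells: HepG2, transiently transfected with cis-regulated reporter transcription units. Exposure: 24 h. Detection: RT-PCR plus capillary electrophoresis of FAM-labeled fragments. Analysis: bidirectional, DMSO as baseline.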

A short description of experiment [9]: ATG_GLI_CIS: Attagene CIS-FACTORIAL HepG2 Assay for human Zinc Finger Protein GLI1 (AID 2282945). To be noted: HepG2, Attagene cis-factorial reporter mRNA, GLI element; actives raise or lower the signal. The method in brief: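 Transiently transfected HepG2 cells report endogenous transcription factor activity via cis-element-driven reporter units. After 24 h compound exposure, reporter mRNA was measured by RT-PCR with capillary electrophoresis; bidirectional fitting against DMSO baseline.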

A short description of experiment [10]: ATG_GRE_CIS: Attagene CIS-FACTORIAL HepG2 Assay for human Glucocorticoid Response Elements (GRE) (AID 2282947). To be noted: HepG2 GRE cis-reporter, Attagene multiplex mRNA; actives raise or lower the signal. Summed up:
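Fluorescence intensity of reporter-specific cDNA fragments, separated by capillary electrophoresis, provides the signal. Constructs carry cis-regulating promoters in transiently transfected HepG2 liver cells; 24 h incubation; fitting is bidirectional against DMSO.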

Experiment [11] can be described thus: ATG_ISRE_CIS: Attagene CIS-FACTORIAL HepG2 Assay for human Interferon Regulatory Factor 1 (IRF1) binding to an Interferon-Stimulated Response Element (ISRE) (AID 2282948). To be noted: HepG2 ISRE cis-reporter (Attagene), mRNA transcription readout; actives raise or lower the signal. Summed up:
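Signal reflects induction or loss of ISRE-linked reporter mRNA in transiently transfected HepG2 cells after a 24 h treatment, detected by fluorescent RT-PCR fragments on capillary electrophoresis and normalised to DMSO.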

Experiment [12] in a line: ATG_M_32_CIS: Attagene CIS-FACTORIAL HepG2 Assay for M32 Transcription Factor (Internal Marker) (AID 2282949).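 Further: background control marker of the multiplexed CIS panel rather than a real target.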 To be noted: HepG2 Attagene cis-factorial M32 reporter, mRNA; actives raise or lower the signal. Summed up:
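HepG2 transfectants (cis-regulated reporter transcription units) dosed 24 h. Reporter mRNA by RT-PCR plus CE, analysed as gain or loss relative to DMSO.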

Experiment [13] can be described thus: ATG_M_06_CIS: Attagene CIS-FACTORIAL HepG2 Assay for M06 Transcription Factor (Internal Marker) (AID 2282950). To be noted: HepG2 Attagene CIS-FACTORIAL M06 internal marker reporter; actives raise or lower the signal. The method in brief:
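Measured 24 h post-dosing in transiently transfected HepG2 cells, this internal-marker endpoint reports reporter mRNA via RT-PCR with fluorescent primer extension and capillary electrophoresis. DMSO served as negative control and baseline for bidirectional fitting.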

For experiment [14], the target named is Hypoxia-inducible factor 1-alpha (Homo sapiens) (UniProt Q16665). Description: ATG_HIF1a_CIS: Attagene CIS-FACTORIAL HepG2 Assay for human Hypoxia Inducible Factor 1 (HIF1A) (AID 2282951). To be noted: HepG2 Attagene cis-factorial HIF1a reporter transcription; actives raise or lower the signal. The method in brief:
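In this multiplexed cell assay, HepG2 cells bearing transfected cis reporters are dosed for 24 h and reporter mRNA is read by RT-PCR plus capillary electrophoresis; signal increases and decreases are both scored against DMSO.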

The target of experiment [15] is Hepatocyte nuclear factor 6 (Homo sapiens) (UniProt Q9UBC0). Description: ATG_HNF6_CIS: Attagene CIS-FACTORIAL HepG2 Assay for human Hepatocyte Nuclear Factor 6 (HNF6) (AID 2282952). To be noted: HepG2 Attagene cis-factorial HNF6 reporter transcription; actives raise or lower the signal. Summed up:
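Endogenous factor activity read in transiently transfected HepG2 via promoter-regulated reporter transcripts. RNA harvested 24 h post-dosing, reverse-transcribed, PCR-amplified, FAM-labelled, HpaI-digested and resolved by capillary electrophoresis; fitted in both directions against DMSO.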

Experiment [16] concerns the target Heat shock factor protein 1 (Homo sapiens) (UniProt Q00613). In words: ATG_HSE_CIS: Attagene CIS-FACTORIAL HepG2 Assay for human Heat Shock Transcription Factor 1 (HSE) (AID 2282953). To be noted: HepG2 HSE cis-reporter, Attagene RNA transcription; actives raise or lower the signal. Summed up:
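Reporter mRNA induction in HepG2 is measured 24 h after dosing, using transiently transfected multiplexed cis-regulated reporter units. Signal comes from capillary electrophoresis of labelled RT-PCR products, with DMSO as negative control.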

A short description of experiment [17]: ATG_MRE_CIS: Attagene CIS-FACTORIAL HepG2 Assay for human Metal Responsive Element (MRE) (AID 2282954). To be noted: HepG2 MRE cis-reporter transcription, Attagene multiplex; actives raise or lower the signal. Summed up: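 Measured here is mRNA induction from an MRE cis-element reporter in HepG2 after 24 h, quantified by fluorescence of labelled RT-PCR products on capillary electrophoresis; gain- and loss-of-signal fits use DMSO as baseline.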

Experiment [18] in a line: ATG_PBREM_CIS: Attagene CIS-FACTORIAL HepG2 Assay for human Phenobarbital-responsive Enhancer Module (PBREM) (AID 2282955). To be noted: HepG2 PBREM cis-reporter, Attagene multiplexed transcription; actives raise or lower the signal. Summed up: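 After a 24 h incubation with test chemical, transfected HepG2 cells yield total RNA; reporter-specific RT-PCR products are fluorescently labelled, HpaI-digested and resolved by capillary electrophoresis against ROX size standards.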

Calls of active or inactive are those of the source. How the source made its calls: active means hit-call score of the fitted dose curve at least 0.9, where 1 is the maximum; inactive means score below 0.9.

Sequence of Heat shock factor protein 1 (Homo sapiens) (Q00613 whole entry, looked up): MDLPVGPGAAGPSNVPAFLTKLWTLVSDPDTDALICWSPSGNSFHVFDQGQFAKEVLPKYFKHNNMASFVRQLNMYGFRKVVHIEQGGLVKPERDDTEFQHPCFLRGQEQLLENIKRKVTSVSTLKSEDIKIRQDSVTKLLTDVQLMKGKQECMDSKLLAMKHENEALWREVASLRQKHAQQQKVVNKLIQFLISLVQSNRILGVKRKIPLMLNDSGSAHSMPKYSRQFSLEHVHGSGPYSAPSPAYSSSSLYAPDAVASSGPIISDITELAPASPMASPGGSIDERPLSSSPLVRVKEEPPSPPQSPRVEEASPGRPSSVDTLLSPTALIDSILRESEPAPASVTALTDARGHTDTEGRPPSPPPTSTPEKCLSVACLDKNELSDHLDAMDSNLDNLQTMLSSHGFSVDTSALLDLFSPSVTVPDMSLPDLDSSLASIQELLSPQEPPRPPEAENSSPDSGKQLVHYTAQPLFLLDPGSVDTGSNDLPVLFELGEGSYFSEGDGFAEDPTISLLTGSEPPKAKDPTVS
Sequence of Hepatocyte nuclear factor 6 (Homo sapiens) (Q9UBC0 whole entry, looked up): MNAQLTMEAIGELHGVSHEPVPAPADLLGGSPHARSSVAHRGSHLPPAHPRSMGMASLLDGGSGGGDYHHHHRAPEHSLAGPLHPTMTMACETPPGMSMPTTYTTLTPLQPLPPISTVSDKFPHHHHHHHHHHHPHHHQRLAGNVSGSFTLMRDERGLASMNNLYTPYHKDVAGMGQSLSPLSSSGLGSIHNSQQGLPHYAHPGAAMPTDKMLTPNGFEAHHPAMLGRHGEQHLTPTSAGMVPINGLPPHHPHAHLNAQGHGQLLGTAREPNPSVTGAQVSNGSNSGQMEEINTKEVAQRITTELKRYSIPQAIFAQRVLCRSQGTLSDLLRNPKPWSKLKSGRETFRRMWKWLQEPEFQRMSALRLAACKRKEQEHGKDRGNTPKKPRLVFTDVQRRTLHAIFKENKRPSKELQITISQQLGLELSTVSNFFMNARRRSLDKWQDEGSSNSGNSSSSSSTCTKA
Sequence of Hypoxia-inducible factor 1-alpha (Homo sapiens) (Q16665 whole entry, looked up): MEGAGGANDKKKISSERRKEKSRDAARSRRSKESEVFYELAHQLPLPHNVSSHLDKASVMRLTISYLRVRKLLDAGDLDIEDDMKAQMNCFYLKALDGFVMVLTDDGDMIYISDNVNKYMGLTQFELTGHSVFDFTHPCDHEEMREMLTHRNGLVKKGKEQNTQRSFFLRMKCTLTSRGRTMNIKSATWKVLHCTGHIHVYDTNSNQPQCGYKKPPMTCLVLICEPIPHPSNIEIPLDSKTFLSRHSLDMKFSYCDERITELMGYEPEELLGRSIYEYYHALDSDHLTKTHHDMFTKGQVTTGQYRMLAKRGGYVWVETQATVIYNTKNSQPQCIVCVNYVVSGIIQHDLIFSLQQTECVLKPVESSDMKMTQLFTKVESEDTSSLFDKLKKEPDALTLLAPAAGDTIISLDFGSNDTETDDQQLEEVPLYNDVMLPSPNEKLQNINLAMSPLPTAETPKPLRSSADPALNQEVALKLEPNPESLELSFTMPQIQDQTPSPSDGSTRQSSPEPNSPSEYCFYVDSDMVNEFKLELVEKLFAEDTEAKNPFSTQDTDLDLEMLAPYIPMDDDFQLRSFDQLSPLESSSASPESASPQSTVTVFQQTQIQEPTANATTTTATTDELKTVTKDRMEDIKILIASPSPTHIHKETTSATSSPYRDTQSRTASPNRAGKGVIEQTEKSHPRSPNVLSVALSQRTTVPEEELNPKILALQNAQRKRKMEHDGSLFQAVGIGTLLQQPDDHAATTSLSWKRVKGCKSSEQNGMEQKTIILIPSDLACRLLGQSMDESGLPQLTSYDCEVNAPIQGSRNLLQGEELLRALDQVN

As for `CCCCC[Si](OCC)(OCC)OCC`, the result in experiment [1], in [2], in experiment [3], in experiment [4], in experiment [5] and in experiment [6] was inactive. Also, the molecule was called inactive in experiment [7], in experiment [8], in [9], in experiment [10], in [11] and in [12]. The outcome in [13], in [14], in [15], in experiment [16] and in experiment [17] was inactive.
For `CCO[Si](CCCS)(OCC)OCC`, the outcome in experiment [1], in [2], in [3], in [4], in experiment [5] and in experiment [6] was inactive. For the same molecule, the molecule was classed as inactive in [7], in experiment [8], in experiment [9], in [10], in [11] and in experiment [12]. Moreover, the call in experiment [13], in experiment [15], in [16] and in experiment [17] was inactive. Moreover, the AC50 in experiment [14] was 28.4 µM (active).
On to `O=c1cc(-c2ccccc2)oc2cc(O)cc(O)c12`, for which, in [1], the AC50 is 25.9 µM (active). In addition, the result in experiment [2], in [3], in experiment [4], in experiment [5], in experiment [6] and in [7] was inactive. Also, the molecule was called inactive in experiment [8], in experiment [9], in experiment [10], in experiment [11], in experiment [12] and in experiment [13]. Also, the outcome in [15], in experiment [16], in [17] and in [18] was inactive.
With `O=C(O)c1cn(-c2ccc(F)cc2)c2cc(N3CCNCC3)c(F)cc2c1=O`, the result in [1], in experiment [2], in experiment [3], in experiment [4], in experiment [5] and in experiment [6] was inactive. Besides, the molecule was classed as inactive in experiment [7], in experiment [8], in [9], in experiment [10], in experiment [11] and in experiment [12]. Further, the outcome in experiment [13], in [15], in experiment [16] and in experiment [17] was inactive.
